# Test results as given in the supplement of paper PMC12282887.
# ± gives the standard deviation of the averaged measurements.
# System: E. coli BW25113 marRABp lux reporter
# Assay: promoter activity interaction Z-score (Lux/OD deviation from empty-vector control); higher = stronger promoter induction by the compound
# Procedure: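 E. coli BW25113 (wild type or ΔmarA/ΔsoxS/Δrob) carrying pTU175 luxCDABE promoter reporters was grown in LB in 384-well plates at 37°C with each of 94 compounds at 4 two-fold concentrations, in biological duplicates. Luminescence and OD600 were read every 30 min for 12 h and integrated as AUC over 8 h (0-8 h WT, 1-9 h mutants). Lux AUC was divided by OD AUC; the interaction score is the residual of a Huber robust fit of each promoter against the empty-vector control, then Z-transformed per promoter.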
smiles,measurement,setting,value
O=C(O)c1cn(C2CC2)c2cc(N3CCNCC3)c(F)cc2c1=O [Ciprofloxacin],promoter activity interaction Z-score,"0.0012 µg/ml, genetic background: wild type",-0.376 ± 0.019
same,promoter activity interaction Z-score,"0.0012 µg/ml, genetic background: ΔmarA",-0.0878 ± 0.24
same,promoter activity interaction Z-score,"0.0012 µg/ml, genetic background: Δrob",-0.0711 ± 0.075
same,promoter activity interaction Z-score,"0.0012 µg/ml, genetic background: ΔsoxS",0.251 ± 0.081
same,promoter activity interaction Z-score,"0.0025 µg/ml, genetic background: wild type",-0.228 ± 0.28
same,promoter activity interaction Z-score,"0.0025 µg/ml, genetic background: ΔmarA",-0.253 ± 0.031
same,promoter activity interaction Z-score,"0.0025 µg/ml, genetic background: Δrob",-0.0459 ± 0.41
same,promoter activity interaction Z-score,"0.0025 µg/ml, genetic background: ΔsoxS",0.188 ± 0.098
same,promoter activity interaction Z-score,"0.005 µg/ml, genetic background: wild type",-0.472 ± 0.005
same,promoter activity interaction Z-score,"0.005 µg/ml, genetic background: ΔmarA",-0.302 ± 0.12
same,promoter activity interaction Z-score,"0.005 µg/ml, genetic background: Δrob",-0.138 ± 0.072
same,promoter activity interaction Z-score,"0.005 µg/ml, genetic background: ΔsoxS",0.0987 ± 0.0052
same,promoter activity interaction Z-score,"0.0099 µg/ml, genetic background: wild type",2.5 ± 0.32
same,promoter activity interaction Z-score,"0.0099 µg/ml, genetic background: ΔsoxS",4.16
O=C1CN(/N=C/c2ccc([N+](=O)[O-])o2)C(=O)N1 [Nitrofurantoin],promoter activity interaction Z-score,"0.45 µg/ml, genetic background: wild type",0.183 ± 0.32
same,promoter activity interaction Z-score,"0.45 µg/ml, genetic background: ΔmarA",0.105 ± 0.23
same,promoter activity interaction Z-score,"0.45 µg/ml, genetic background: Δrob",0.131 ± 0.13
same,promoter activity interaction Z-score,"0.45 µg/ml, genetic background: ΔsoxS",0.198 ± 0.24
same,promoter activity interaction Z-score,"0.89 µg/ml, genetic background: wild type",0.503 ± 0.047
same,promoter activity interaction Z-score,"0.89 µg/ml, genetic background: ΔmarA",0.249 ± 0.27
same,promoter activity interaction Z-score,"0.89 µg/ml, genetic background: Δrob",0.252 ± 0.052
same,promoter activity interaction Z-score,"0.89 µg/ml, genetic background: ΔsoxS",0.0792 ± 0.11
same,promoter activity interaction Z-score,"1.8 µg/ml, genetic background: wild type",1.04 ± 0.38
same,promoter activity interaction Z-score,"1.8 µg/ml, genetic background: ΔmarA",0.658 ± 0.16
same,promoter activity interaction Z-score,"1.8 µg/ml, genetic background: Δrob",1.16 ± 0.11
same,promoter activity interaction Z-score,"1.8 µg/ml, genetic background: ΔsoxS",0.447 ± 0.016
same,promoter activity interaction Z-score,"3.6 µg/ml, genetic background: wild type",7.36 ± 0.64
same,promoter activity interaction Z-score,"3.6 µg/ml, genetic background: ΔmarA",4.45 ± 1.7
same,promoter activity interaction Z-score,"3.6 µg/ml, genetic background: Δrob",12.8 ± 0.43
same,promoter activity interaction Z-score,"3.6 µg/ml, genetic background: ΔsoxS",12.2
O=c1c(O)c(-c2ccc(O)c(O)c2)oc2cc(O)cc(O)c12 [Quercetin],promoter activity interaction Z-score,"18.9 µg/ml, genetic background: wild type",0.0379 ± 0.17
same,promoter activity interaction Z-score,"18.9 µg/ml, genetic background: ΔmarA",-0.192 ± 0.25
same,promoter activity interaction Z-score,"18.9 µg/ml, genetic background: Δrob",-0.164 ± 0.21
same,promoter activity interaction Z-score,"18.9 µg/ml, genetic background: ΔsoxS",0.203 ± 0.51
same,promoter activity interaction Z-score,"37.8 µg/ml, genetic background: wild type",0.341 ± 0.79
same,promoter activity interaction Z-score,"37.8 µg/ml, genetic background: ΔmarA",0.116 ± 0.59
same,promoter activity interaction Z-score,"37.8 µg/ml, genetic background: Δrob",0.248 ± 0.078
same,promoter activity interaction Z-score,"37.8 µg/ml, genetic background: ΔsoxS",0.179 ± 0.43
same,promoter activity interaction Z-score,"75.6 µg/ml, genetic background: wild type",0.82 ± 0.64
same,promoter activity interaction Z-score,"75.6 µg/ml, genetic background: ΔmarA",0.9 ± 0.12
same,promoter activity interaction Z-score,"75.6 µg/ml, genetic background: Δrob",-0.0348 ± 0.087
same,promoter activity interaction Z-score,"75.6 µg/ml, genetic background: ΔsoxS",0.129 ± 0.45
same,promoter activity interaction Z-score,"151.1 µg/ml, genetic background: wild type",1.13 ± 0.91
same,promoter activity interaction Z-score,"151.1 µg/ml, genetic background: ΔmarA",0.91 ± 0.61
same,promoter activity interaction Z-score,"151.1 µg/ml, genetic background: Δrob",0.867 ± 0.51
same,promoter activity interaction Z-score,"151.1 µg/ml, genetic background: ΔsoxS",0.0221 ± 0.045
